# HT1080NT lethal: qHTS for induction of synthetic lethality in tumor cells producing 2HG: qHTS for the HT-1080-NT fibrosarcoma cell line; HT-1080-NT fibrosarcoma viability, CellTiter-Glo ATP luminescence, 48 h; Potency, µM (titrated, usually from 46.1 µM), inactives show at the highest dose activity, negative = less viability, most hits filed as cytotoxic; 1.6% of 360,000 active; AID 686970, 2013;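 further: NT is the 2HG producing partner of a matched IDH1 knockdown line; potency means the concentration at half of the fitted maximal effect; 0% = DMSO-treated cells and -100% = media-only wells without cells; nearly all actives have a fitted effect of over 55% in size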
#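 Luminescent CellTiter-Glo readout after 48 hours of compound exposure at 37 degrees C defined viability of HT-1080-NT cells. Activity was normalized to DMSO wells and cell-free media wells; concentration-response curves were fitted and assigned curve classes.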
# DT40 TDP1 no CPT: qHTS for Inhibitors of human tyrosyl-DNA phosphodiesterase 1 (TDP1): qHTS in cells in absence of CPT. DT40 Tdp1-/- hTDP1 cells, no CPT, ATP luminescence, 48 h. Potency, µM (top dose mostly 46.2 µM), without a hit: top-dose activity change, negative = growth inhibition, hits mostly inhibitors. 15% of 420,000 active; further: potency means the concentration at half of the fitted maximal effect; nearly all actives have a fitted effect of over 55% in size
#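 A cellular qHTS used chicken DT40 cells lacking endogenous Tdp1 but carrying stably transfected human TDP1. Compounds were applied without camptothecin, and cell growth kinetics were judged by ATP-dependent luminescence after ≥48 hr.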
# IL1B secr inh: qHTS for Inhibitors of Inflammasome Signaling: IL-1-beta AlphaLISA Primary Screen; THP-1 LPS/ATP IL-1B secretion, AlphaLISA, 16 h; hits give low values; activity change, % at 57.5 µM; 4.7% of 360,000 active; AID 743279, 2014; in the data active means activity change below about -50%; inconclusive means mostly about -30% to -49%
#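 THP-1 cells pretreated 1 hr with compounds (up to 57.5 uM final), then stimulated with LPS (250 ng/mL final) plus ATP (1.25 mM final); secreted IL-1B measured by AlphaLISA after 16 hr, decreased signal indicating inhibition.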
# DT40 TDP1 CPT: qHTS for Inhibitors of human tyrosyl-DNA phosphodiesterase 1 (TDP1): qHTS in cells in presence of CPT | Potency, µM (top dose mostly 46.2 µM), inactives show at the highest dose activity change, negative = growth inhibition, usual class: inhibitors | 12% of 420,000 active | chicken DT40 Tdp1-/-;hTDP1 cells + 20 nM CPT, ATP luminescence, 48 h; further: potency means the concentration at half of the fitted maximal effect; nearly all actives have a fitted effect of over 55% in size
#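 Chicken DT40 Tdp1-/- cells complemented with human TDP1, 400 cells/well, exposed to compounds plus 20 nM camptothecin for at least 48 h at 37 C; viability read as ATP content by CellTiter-Glo luminescence.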
# ALOX12 inh: Primary qHTS assay for inhibitors of human arachidonate 12S-lipoxygenase (ALOX12): Round 2 | Polyunsaturated fatty acid lipoxygenase ALOX12 (Homo sapiens), P18054 | purified 12hLO, xylenol orange hydroperoxide absorbance | Potency, µM (series often up to 108 µM), for the others: at the top dose activity change, negative = inhibition, hits mostly inhibitors | 1.1% of 580,000 active | AID 1671190, 2021; further: potency means the concentration at half of the fitted maximal effect
# Target sequence (P18054 whole entry, looked up): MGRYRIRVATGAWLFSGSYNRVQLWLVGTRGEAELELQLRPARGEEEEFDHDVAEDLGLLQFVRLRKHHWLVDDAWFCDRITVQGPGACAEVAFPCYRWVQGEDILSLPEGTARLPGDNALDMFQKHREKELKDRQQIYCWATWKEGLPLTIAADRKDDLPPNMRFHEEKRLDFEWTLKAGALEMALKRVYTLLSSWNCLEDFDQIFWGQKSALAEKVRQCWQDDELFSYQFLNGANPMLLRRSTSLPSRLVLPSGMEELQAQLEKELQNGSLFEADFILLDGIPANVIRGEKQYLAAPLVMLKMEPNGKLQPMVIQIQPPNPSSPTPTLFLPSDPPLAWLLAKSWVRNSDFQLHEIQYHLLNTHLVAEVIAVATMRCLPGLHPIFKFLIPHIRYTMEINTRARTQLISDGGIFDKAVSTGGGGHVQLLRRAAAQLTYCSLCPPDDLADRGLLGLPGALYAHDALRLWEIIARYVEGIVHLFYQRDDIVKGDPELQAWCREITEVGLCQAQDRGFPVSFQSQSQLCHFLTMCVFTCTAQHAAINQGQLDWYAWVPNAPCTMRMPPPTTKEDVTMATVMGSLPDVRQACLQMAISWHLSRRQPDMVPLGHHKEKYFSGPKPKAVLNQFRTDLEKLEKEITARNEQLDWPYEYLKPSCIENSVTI
#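 Hydroperoxide product was detected by ferrous iron/xylenol orange as the 573 to 405 nm absorbance ratio. Arachidonic acid at 40 uM (final) was turned over for 30 min at room temperature by 150 nM human 12hLO, pH 7.0 Hepes buffer, after 15 min compound preincubation.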
# HT1080 IDH1KD tx: qHTS for induction of synthetic lethality in tumor cells producing 2HG: qHTS for the HT-1080-IDH1KD cell line. AID 686971, 2013. Potency, µM (series often up to 46.1 µM), for the others: at the top dose activity, negative = toxicity, hits mostly cytotoxic. HT-1080 IDH1 knockdown viability, ATP luminescence, 48 h. 2% of 360,000 active;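 further: potency means the concentration at half of the fitted maximal effect; 0% = DMSO wells and -100% = cell-free medium wells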
#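 Luminescent ATP read-out (CellTiter-Glo, 10 min at room temperature) after 48 h compound exposure at 37 °C gave viability of IDH1-knockdown HT-1080 cells. Activity was normalised to DMSO and cell-free wells, then fitted as concentration-response curves.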
# * marks the source's active call; other numbers are inactive results; u = inconclusive; x = not tested or not shown; [ ] = dose if it differs, or a comment. This excerpt belongs to a sample that is enriched for hits. Unless noted, the call rests on the fitted dose curve; in most records, active means well fitted curve in the direction sought with a large enough effect; inconclusive means small, poorly fitted or top-dose-only effect, or another doubt; inactive means no such curve, though single readings can be large; an effect the other way counts as inactive or inconclusive. Unless noted, on the % scale 0 is the no-effect control and ±100 the full control effect.
SMILES,HT1080NT lethal,DT40 TDP1 no CPT,IL1B secr inh,DT40 TDP1 CPT,ALOX12 inh,HT1080 IDH1KD tx
CCn1nc(C)cc1-c1nnc(Sc2ncc([N+](=O)[O-])s2)n1C,10µM*,0.58µM*,-99*,0.58µM*,u,21µM*
COc1ccccc1C(C)NC(=O)Cc1csc2nc(-c3ccc(F)cc3)cn12 (centres undefined),x,x,x,x,-3%,x
Fc1cccc2sc(Nc3nc4cc5c(cc4s3)OCO5)nc12,u,u,12,21µM*,-23%,u
CNC[C@@H](Cc1ccccc1)NC[C@@H](CC1CCCCC1)NCCCc1ccccc1,u,9.2µM*,-101*,8.2µM*,u,u
Cc1ccc(S(=O)(=O)NCCC(=O)NCCc2ccc(S(N)(=O)=O)cc2)cc1C,-5%,-23%,-2,3.3µM*,1%,0%
COc1cc(CC(=O)NC2CCc3ccccc32)ccc1C (centres undefined),x,x,x,x,-6%,x
CCCCc1ccc(Nc2cc(C)nc(-n3nc(C)cc3C)n2)cc1,x,5.2µM*,x,4.6µM*,-14%,x
CCC(CO)Oc1cc(NCc2cccc(OC)c2)c2ncn(C(C)C)c2c1 (centres undefined),8%,u,-4,21µM*,1%,0%
Clc1ccc2c(c1)N=C(N1CCNCC1)c1ccccc1N2,x,9.2µM*,x,13µM*,-12%,x
C=CCc1cc(C(=O)N2CCCCC2)ccc1O,0%,u,-2,u,-8%,-2%
O=C1C[C@@H]2CCN(C(=O)Nc3cccc(C(F)(F)F)c3)C[C@@H]2CCN1CCN1CCNC1=O,x,x,x,x,-8%,x
CC(C)C[C@@H](COCc1cccc(C(F)(F)F)c1)N1CCN(C(=O)c2ccc(C(F)(F)F)cc2)CCC1=O,u,u,-73*,u,u,u
CC(O)c1cc2n(n1)CCN(CCS(=O)(=O)c1ccccc1)C2 (centres undefined),x,x,x,x,83%,x
Cc1cccn2c(=O)c3cc(C(=O)N(Cc4ccccc4)C(C)C)sc3nc12,x,21µM*,x,16µM*,-7%,x
Cc1ccc(C2Cn3nnc(-c4nc(-c5cccnc5)no4)c3CO2)c(C)c1 (centres undefined),x,x,x,x,16%,x
COC(=O)[C@@]12C[C@@H](CC(=O)N3CCN(C(=O)c4ccco4)CC3)C(=O)N(Cc3ccccc3)C1=CCC(C)(C)C2,9%,15µM*,-5,u,-2%,-1%
CCCC(=O)NC1CCN(c2ccccc2S(=O)(=O)C(F)(F)F)CC1,x,x,x,x,-26%,x
CC(=O)NC(c1cccc(F)c1)c1nc(-c2cccc(C(C)C)c2)cs1 (centres undefined),-23%,21µM*,-19,26µM*,-24%,-20%
COc1ccc(C2C(C#N)=C(N)N(c3ccccc3)C3=C2C(=O)CCC3)cc1Cn1cc([N+](=O)[O-])cn1 (centres undefined),u,u,-74*,u,u,u
COC(=O)[C@@]12C[C@@H](CC(=O)N3CCN(C(=O)c4ccco4)CC3)C(=O)N(Cc3ccc4c(c3)OCO4)C1=CCC(C)(C)C2,-22%,21µM*,u,18µM*,-8%,-10%
COc1ccc(CCn2c(-c3cccc([N+](=O)[O-])c3)nc3nc4ccccc4nc32)cc1,-2%,9%,-27,-1%,-1%,1%
CC(=O)c1c(C(C)=O)c(C)n(NC(=O)c2ccccc2Cl)c1C,-7%,-13%,7,-25%,-31%,-10%
Cc1ccc(S(=O)(=O)c2nc(S(=O)(=O)c3ccccc3)sc2N2CCN(CCO)CC2)cc1,u,u,-68*,u,1%,-8%
C[C@H](CO)N1C[C@H](C)[C@@H](CN(C)C(=O)Nc2ccccc2)Oc2c(NC(=O)Nc3ccc4c(c3)OCO4)cccc2C1=O,0%,u,1,13µM*,0%,10%
C=CS(=O)(=O)N(Cc1ccccc1Br)[C@H](CO)CC(C)C,-12%,10µM*,u,23µM*,u,-20%
SMILES,HT1080NT lethal,DT40 TDP1 no CPT,IL1B secr inh,DT40 TDP1 CPT,ALOX12 inh,HT1080 IDH1KD tx
COc1ccc2c(c1)CCN=C2Cc1ccc(OC)c(OC)c1,-20%,16µM*,u,u,u,u
CC(Sc1nc(-c2cccs2)nc2ccccc12)C(=O)NC(C)(C)C (centres undefined),x,x,x,x,5%,x
CS(=O)(=O)c1ccccc1C(=O)N(CCc1ccccc1)Cc1ccccc1,-6%,-29%,0,-19%,-14%,-7%
Cc1ccc(N(CC(O)Cn2c3ccccc3c3ccccc32)S(C)(=O)=O)cc1 (centres undefined),u,u,-66*,-20%,-7%[57.4 µM],u
CC(C)(C)CC(C)(C)N=C1NS(=O)(=O)c2cc([N+](=O)[O-])ccc21,-7%,15µM*,-14,u,-1%,-4%
COc1cccc2sc3ccc(C#CC4(O)CCCCC4)cc3c(=O)c12,u,u,-57*,u,-20%,-27%
CC1CC(=O)Nc2cc(S(=O)(=O)N3CCN(c4ccccc4F)CC3)ccc2S1 (centres undefined),x,x,x,x,-57%,x
CC(=O)N1N=C(c2ccc3c(c2)OCO3)CC1c1ccc2nccnc2c1 (centres undefined),x,x,x,x,-59%,x
CCCCN(C=O)c1c(CC)nc2c(OCc3cccc(Cl)c3)cccn12,-4%,u,14,u,-26%,-22%
Cc1ccc(CN2CCCn3nc(C(=O)NCCc4ccccc4Cl)cc3C2=O)cc1,x,16µM*,x,21µM*,4%,x
COc1ccccc1NC(=O)N1CCC(N2C(=O)C3(CCCCC3)C2c2ccncc2)CC1 (centres undefined),x,x,x,x,43%,x
Cc1ccc(NC(=O)c2cc(S(=O)(=O)N3CCOCC3)ccc2Cl)cc1S(=O)(=O)N1CCOCC1,-1%,u,31,u,-25%,6%
O=C(NCC1CCCO1)C(c1ccc(F)cc1)N(CC1CCCO1)C(=O)c1ccc(-c2ccccc2)[nH]1 (centres undefined),16%,u,-8,-11%,-10%,8%
COC(=O)c1cccc(NC(=O)C(NC(=O)c2ccccc2C)C(C)C)c1 (centres undefined),x,x,x,x,2%,x
COc1ccc(C(=O)NCC(c2cccnc2)N2CCN(c3ccccc3)CC2)cc1 (centres undefined),x,16µM*,x,u,5%,x
CCCC(C(=O)NC1CCCC1)N(Cc1ccccc1Cl)C(=O)c1snc(C(N)=O)c1N (centres undefined),u,-19%,u,-25%,13%,u
COCCNC(=S)N(CCc1c(C)[nH]c2ccc(C)cc12)Cc1ccco1,-8%,u,-12,u,67%,-13%

# High-throughput results as filed in PubChem BioAssay.
